Measured values from PubChem BioAssay AID504809 (National Center for Advancing Translational Sciences (NCATS), 2011).
Results filed as inconclusive are left out. A number with no mark means an inactive call. Activity calls are given as the source filed them. Calls follow the shape of the dose curve; as a rule, active = well fitted curve in the direction sought with a large enough effect; inconclusive = small, poorly fitted or top-dose-only effect, or another doubt; inactive = no such curve, though single readings can be large or run the other way.

assay: Followup screen for small molecules that induce DNA re-replication in MCF 10A normal breast cells; conditions: MCF 10A DNA re-replication, Hoechst nuclear intensity, 48 h; series mostly up to 46.1 µM; re-replication activation: at the top concentration
Excerpt: NIH Molecular Libraries Probe Production Network [MLPCN] NIH Chemical Genomics Center [NCGC] MLPCN Grant: Fast Track K99 CA136555 Assay Provider: Melvin DePamphilis, NICHD, NIH Assay Overview Eukaryotic cells normally restrict genome duplication to once per cell division. When this process is aberrant, DNA re-replication occurs when cells reinitiate DNA replication before the first round of replication is complete. DNA re-replication induces the DNA damage response, arrests cell proliferation, and triggers apoptosis. The cell cycle components cyclin A, Cdt-1, Cdc6 and geminin are critical regulators of this process and their misregulation results in DNA re-replication in normal and cancer cells. To identify compounds that induce re-replication in normal cells, an image-based assay was used to measure DNA content of nuclei, as detected by the fluorescent DNA binding dye, Hoechst. Cell nuclei were imaged by a fluorescence scanning plate imager and compounds that induce DNA re-replication were identified by the increase of nuclei with elevated fluorescence intensity.
Assay Protocol Summary For screening, 250 cells in 5 uL/well were dispensed into black clear 1536-well plates (Aurora) using a solenoid-based dispenser. Following transfer of 23 nL compound or DMSO vehicle by a pin tool, the plates were incubated 48 hr at 37 C and 5% CO2. After addition of 1 uL/well Hoescht stain, the plates were incubated 40 min at 37 C, 5% CO2 and total intensity of fluorescent objects (nuclei) were enumerated by an Acumen Explorer Ex3 (TTP LabTech) fluorescence scanning plate imager (405 nm excitation, 500-530 nm emission). Keywords: NIH Roadmap, MLPCN, MLI, MLSMR, qHTS, NCGC, DNA replication, cancer

SMILES	re-replication activation	Potency
CC(C)NP(=O)(NC(C)C)OP(=O)(NC(C)C)NC(C)C	-3.1%	
COc1cc([C@@H]2c3cc4c(cc3[C@H](O)[C@@H]3COC(=O)[C@H]23)OCO4)cc(OC)c1OC		0.0268 µM (active)
NCC#Cc1ccccc1	14.6%	
